Experimental data published in PubChem BioAssay AID2314 (National Center for Advancing Translational Sciences (NCATS), 2010).
The campaign covered roughly 300,000 compounds. About 37,000 (12%) were called active. For the sample, actives were picked, then their nearest neighbours and some compounds at random. Values without a mark were called inactive. Cut-off read from the data, not from the text of the source: active = max response mostly above about 13% (no sharp cut-off); inactive = mostly below about 14%.

Assay: Cycloheximide Counterscreen for Small Molecule Inhibitors of Shiga Toxin; note: read at 38.3 µM for the half of the compounds with a filed dose; 0% is about no effect
Settings: cell reporter, cycloheximide protein synthesis inhibition counterscreen; active compounds read high

| Structure (SMILES) | max response |
| --- | --- |
| CC1=C(C(=O)OC(C)(C)C)C(c2ccc(Br)cc2)NC(=O)N1CCCC(=O)O (stereo unspecified) | -2.28% |
| Cc1cc(NC(=O)CSCc2ccccc2C)no1 | 12.4% |
| COc1ccc(C2=NOC(COC(=O)c3ccc4ccccc4n3)C2)cc1 (stereo unspecified) | 12.5% |
| CCOC(=O)CNc1nc(Cl)nc(Nc2ccccc2)n1 | 45.2% (active) |
| Cc1cc(C)n(CC(O)COc2ccc(C(C)(C)C)cc2)n1 (stereo unspecified) | 10.5% |
| Cc1ccc(OCCCn2c(=O)oc3ccccc32)cc1 | 33.3% (active) |
| CN(CCC1CCOCC1)Cc1cn[nH]c1-c1ccc(-c2ccccc2)cc1 | 19% (active) |
| O=C(OCc1ccc([N+](=O)[O-])cc1)c1ccccn1 | -3.03% |
| Cc1c(NC(=O)Nc2cccc([N+](=O)[O-])c2)c(=O)n(-c2ccccc2)n1C | 3.26% |
| Cc1c(C(=O)Nc2cccc(Cl)c2)cn2c(nc3ccccc32)c1C#N | -2.2% |
| COc1ccc(/C=C/c2noc(-c3ccccc3OC(C)=O)n2)cc1 | 19% (active) |
| COc1ccccc1-n1ccnc1SCC(=O)NC(C)(C)C | -1.32% |
| Cc1ccc(NC(=O)CC2C(=O)N(Cc3ccccc3)C(=S)N2NC(=O)c2cccc(F)c2)c(C)c1 (stereo unspecified) | -8.81% |
| COc1ccc(NC(=O)C(CC(C)C)NC(=O)C2CCC(C)CC2)cc1 (stereo unspecified) | 6.1% |
| CC1(C)CC(CCC(=O)Nc2ccccc2Cl)C(=O)O1 (stereo unspecified) | 5.32% |
| CCOC(OCC)c1ccc(/C=C\c2nccc(N)n2)cc1 | 38.5% (active) |
| CC1C/C(=N/NC(=O)c2cccs2)CC(C)(C)C1 (stereo unspecified) | 32.2% (active) |
| CCCN(CCC)C(=S)Nc1cc(C(=O)OC)ccc1C(=O)OC | -1.36% |
| COc1cc(C(=S)N2CCOCC2)ccc1O | -0.128% |
| O=C(c1ccco1)N1CCN(CCOc2ccccc2)CC1 | 9.67% |
| COc1ccc(C(=O)CSc2nnnn2C)c(OC)c1 | -3.16% |

| Structure (SMILES) | max response |
| --- | --- |
| CC1CCCCC1NC(=O)CSc1nnc(-c2ccncc2)n1CCCN(C)C (stereo unspecified) | -2.68% |
| NC(=O)c1ccc(Nc2ccc3nonc3c2[N+](=O)[O-])cc1 | 6% |
| Cc1ccccc1CC1(CO)CCCN(Cc2ccc3c(c2)OCCO3)C1 (stereo unspecified) | -2.18% |
| COc1cccc(OCC(=O)NNC(=O)c2cnccn2)c1 | -1.98% |
| O=C1c2ccccc2C(=O)N1CCC(c1ccccc1)c1ccco1 (stereo unspecified) | 24.4% (active) |
| O=Cc1c(Nc2ccccc2Cl)nc2ccccn2c1=O | -2.35% |
| Cc1cc(=O)[nH]c(N/N=C/c2ccc3c(c2)OCCO3)n1 | 38.7% |
| CC1CCN(CCCNC(=O)CN2C(=O)CSc3ccc(S(=O)(=O)N4CCCCC4)cc32)CC1 | -0.237% |
| COc1ccc(CN(Cc2ccco2)S(=O)(=O)c2ccc(S(=O)(=O)N3CCCC3)cc2)cc1 | -2.84% |
| O=C(c1ccc2c(c1)N(Cc1ccc(F)cc1)C(=O)c1ccccc1S2(=O)=O)N1CCN(c2ccccn2)CC1 | 0.32% |
| Cc1cccnc1CCNC(=O)C1CCC(=O)N(Cc2cccc(F)c2)C1 (stereo unspecified) | -2.2% |
| O=C(CSCc1c(F)cccc1Cl)NCC1CCCO1 (stereo unspecified) | 13.1% |
| O=C(NC1Cc2ccccc2C1)c1cc(COc2cccc(C(F)(F)F)c2)on1 | -3.57% |
| O=C(Cc1coc2ccc3ccccc3c12)NCc1cccs1 | 11.8% (active) |
| CCCC(C)c1nnc(NC(=O)C2CC(=O)N(c3ccc(OCC)cc3)C2)s1 (stereo unspecified) | -2.49% |
| NC(=O)CSc1nnc(NC(=O)c2ccc(Br)o2)s1 | 27.9% |
| Cc1ccccc1Nc1nc(N)nc(CSc2nnc3ccccn23)n1 | 13.9% (active) |
| O=C(Nc1ccc(Cl)cc1)Nc1ccc(C(=O)N2CCOCC2)cc1 | 15.1% |
| COc1ccc(NC(=O)C2CCC(CNS(=O)(=O)c3csc(C(N)=O)c3)CC2)cc1OC (stereo unspecified) | -7.21% |
| COC(=O)C(C)C1Sc2ccccc2NC1=O (stereo unspecified) | -1.04% |
| Cc1ccc2c(c1)-c1c(ssc1=S)C(C)(C)N2C(=O)CN1C(=O)c2ccccc2C1=O | -4.7% |

| Structure (SMILES) | max response |
| --- | --- |
| COc1ccc(-c2nnc(SCC(=O)c3cccs3)o2)c(OC)c1 | 51.4% (active) |
| CN(C(=O)CC1C(=O)NCCN1Cc1ccc(F)cc1Cl)C1CCCCC1 (stereo unspecified) | -2.54% |
| CCOC(=O)C1=C(CCc2ccccc2)NC(=O)NC1c1ccc2ccccc2c1 (stereo unspecified) | -1.16% |
| CCOc1ccc(NC(=O)C2CCN(C(=O)N3CCOc4ccccc43)CC2)cc1 | -1.22% |
| Cc1cc(C)c(NC(=O)CSc2nc3ccncc3[nH]2)c(C)c1 | 8.2% |
| C/C(=N/NC(=O)C1COc2ccccc2O1)c1ccco1 (stereo unspecified) | 4.02% |
| COc1ccccc1CC(=O)Nc1ccc([N+](=O)[O-])cc1OC | -1.19% |
| CC(C)Cn1c(N)c(C(=O)COC(=O)CN2C(=O)C3CC=CCC3C2=O)c(=O)n(C)c1=O (stereo unspecified) | 1.25% |
| COc1ccc(CC(=O)c2ccc(O)cc2O)cc1OC | 12.9% (active) |
| COc1ccccc1NC(=O)CN(c1ccccc1OC)S(=O)(=O)c1ccccc1 | -1.65% |
| Cc1ccc2[nH]c(C(=O)O)c(NC(=O)c3ccccc3[N+](=O)[O-])c2c1 | -2.43% |
| COc1ccc(C(=O)NCC(=O)N/N=C/c2cccnc2)cc1 | -4.37% |
| CCc1nnc(NC(=O)CCC(=O)O)s1 | -1.47% |
| Cn1nc(-c2ccccc2)c(CSc2cccc(Cl)c2)c1Cl | -2.67% |
| CCNC(=S)N(CCN(CC)CC)Cc1cc2cc3c(cc2[nH]c1=O)OCCO3 | -0.726% |
| COc1cccc(CNc2ncc(-c3ccccc3)n2C)c1 | 23.9% (active) |
| COc1cccc(CN(C)C(=O)CC23CC4CC(CC(C4)C2)C3)c1OC | -3.61% |
| Cc1c(/C=N\NC(=O)c2cc3ccccc3o2)c2ccccc2n1C | 5.05% |
| O=C(NCCOc1cccnc1)c1ccc(OC2CCN(Cc3ccccn3)CC2)cc1 | 10.4% |
